# This is part of a sample that, as a whole, favours compounds with a hit. Of some 79,000 tested, about 15% had one in any assay. Activity calls are given as the source filed them. Cut-off read from the data, not from the text of the source: active = growth inhibition above about 70%; inactive = the rest.
# Test: NCI Yeast Anticancer Drug Screen. Data for the rad50 strain (AID 155);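 note: 0% = growth of vehicle-only cultures of the same strain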
# Conditions: S. cerevisiae rad50 strain growth inhibition; at 50.0 µM; active compounds read high
# In short: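 Growth of the mutant yeast was measured after compound exposure and referenced to vehicle-treated cultures.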
row,Compound,growth inhibition
1,COc1ccc2c(Cc3cc(Cl)ccc3O)cncc2c1O,50.1% (inactive)
2,Cc1ccc(NNC2=NC(=S)NC(=O)C2)cc1,97.5% (active)
3,CC#CC(=O)Nc1ccccc1CC(c1c[nH]c2ccccc12)c1c[nH]c2ccccc12,75.4% (active)
4,COC(=O)c1c2oc3c(C(=O)OC)cccc3nc-2cc(N)c1=O,30.2% (inactive)
5,CCCCCC(=O)NNc1ccccc1,85.3% (active)
6,CN(C)CCNc1ccc2nnn3c4ccc(O)cc4c(=O)c1c23,12.1% (inactive)
7,COc1ccc2c(c1)C(=O)C[C@@H]1[C@](C)(C#N)CCC[C@]21C,47.1% (inactive)
8,CCC(=O)c1cc2ccccc2c2ccccc12,66.3% (inactive)
9,O=C1OCCCOC(=O)c2cc(ccc2O)OCC#CC#CCOc2ccc(O)c1c2,12.6% (inactive)
10,Nc1nc(Cl)cc(NCC2(CO)CC(CCCc3ccccc3)C2)n1 (stereo not given),-8.3% (inactive)
11,NNC(=S)Nc1ccccc1,-7.25% (inactive)
12,CCOC(=O)c1ccc(N=Cc2cc(Cl)cc(Cl)c2O)cc1,86.7% (active)
13,CC(C(=O)N1C(=O)N(C(=O)C(C)C(O)c2ccccc2)C(c2ccccc2)C1c1ccccc1)C(O)c1ccccc1 (stereo not given),89.2% (active)
14,CC(C)(C)CC(C)(C)N[P+](NC(C)(C)CC(C)(C)C)(NC(C)(C)CC(C)(C)C)NC(C)(C)CC(C)(C)C,83.2% (active)
15,C/C(=N\NC(=S)N1CCCC1)c1cnccn1,98.8% (active)
16,N=C(N)c1ccc(OCCCCOc2ccc(N)cc2Cl)cc1,54.5% (inactive)
17,CCCCCC(CN(C)C)C(O)/C=C\c1ccccc1 (stereo not given),74.7% (active)
18,CC1(CO)CCCC2(C)C3=C(CCCC3)CCC12 (stereo not given),-3.55% (inactive)
19,O=C(CCCl)Nc1cc2ccccc2oc1=O,-8.5% (inactive)
20,O=[N+]([O-])c1ccccc1N=Nc1c(O)[nH]c2cccc(C(F)(F)F)c12,93.9% (active)

row,Compound,growth inhibition
1,CCCCCCCCC1OC1CCCCCCCC(=O)OCC1CO1 (stereo not given),3.45% (inactive)
2,CCN(CC)CCNc1ccc(C)c2sc3c(OC)cccc3c(=O)c12,74.6% (active)
3,OC(CCN1CCOCC1)c1ccc(Sc2ccccc2)cc1 (stereo not given),98% (active)
4,[Cl-].[La+3].[O-]/N=C(\c1ccccc1)c1ccccn1.[O-]/N=C(\c1ccccc1)c1ccccn1.[O-]/N=C(\c1ccccc1)c1ccccn1,63.3% (inactive)
5,COc1ccc(NC(=O)CSC(N)=O)cc1,49.1% (inactive)
6,Fc1cccc(CSc2ncnc3c2ncn3C2CCCS2)c1 (stereo not given),84.9% (active)
7,CC/C(=C(\CC)c1ccc(OCCN2CCOCC2)cc1)c1ccc(OCCN2CCOCC2)cc1,82.8% (active)
8,O=[N+]([O-])c1c(Cl)ccc2nsnc12,99.4% (active)
9,COc1ccccc1NC(=O)/C(=C\N1C(=O)/C(=C/c2cc(OC)c(OC)c(OC)c2)SC1=S)C(C)=O,46% (inactive)
10,O=CNC(CCCC(=O)O)Cc1cc2ccccc2c2ccccc12 (stereo not given),94.5% (active)
11,C=C1CC2(CCCC3(CC(=C)C(=O)O3)C2(C)C)OC1=O (stereo not given),33% (inactive)
12,CCOC(=O)Nc1cc(NC(C)/C(=N/O)c2ccccc2)c([N+](=O)[O-])c(N)n1 (stereo not given),42.6% (inactive)
13,O=C(N=Nc1cccc(Cl)c1)NNc1cccc(Cl)c1,85.8% (active)
14,Oc1ccc2c(ccc3ccccc32)c1,97.5% (active)
15,CCc1cccc(C(C)(C)C)c1NC(=S)/N=C/C(C(=O)c1ccccc1)=C(\O)c1ccccc1,77.2% (active)
16,NC(=S)N/N=C/c1cn(CCCl)c2ccccc12,57.5% (inactive)
17,COC1=Nc2ccccc2S(=O)(=O)C=C1,98.2% (active)
18,O=C1C2C3C=CC(C3)C2C(=NS(=O)(=O)c2ccccc2)C2C3C=CC(C3)C12 (stereo not given),84.7% (active)
19,NC(=Nc1ccccc1)c1ccc2c(c1)c1c(n2Cc2ccccc2)CCCC1,99.3% (active)
20,NN=C(CC(O)(C(F)(F)Cl)C(F)(F)Cl)CC(O)(C(F)(F)Cl)C(F)(F)Cl,98.9% (active)

# Test: NCI Yeast Anticancer Drug Screen. Data for the mec2-1 strain (AID 157)
# Conditions: S. cerevisiae mec2-1 strain, at 5.0 µM (retest, dose inferred, filed as 0.5), active compounds read high
# In short: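 Each compound was tested on mec2-1 yeast, a strain altered in DNA damage repair or cell cycle control. Growth inhibition is reported relative to vehicle.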
row,Compound,growth inhibition
1,COc1ccc2c(Cc3cc(Cl)ccc3O)cncc2c1O,-8% (inactive)
2,Cc1ccc(NNC2=NC(=S)NC(=O)C2)cc1,8% (inactive)
3,CC#CC(=O)Nc1ccccc1CC(c1c[nH]c2ccccc12)c1c[nH]c2ccccc12,31% (inactive)
4,COC(=O)c1c2oc3c(C(=O)OC)cccc3nc-2cc(N)c1=O,22% (inactive)
5,CCCCCC(=O)NNc1ccccc1,1% (inactive)
6,CN(C)CCNc1ccc2nnn3c4ccc(O)cc4c(=O)c1c23,-3% (inactive)
7,COc1ccc2c(c1)C(=O)C[C@@H]1[C@](C)(C#N)CCC[C@]21C,3% (inactive)
8,CCC(=O)c1cc2ccccc2c2ccccc12,0% (inactive)
9,O=C1OCCCOC(=O)c2cc(ccc2O)OCC#CC#CCOc2ccc(O)c1c2,-4% (inactive)
10,Nc1nc(Cl)cc(NCC2(CO)CC(CCCc3ccccc3)C2)n1 (stereo not given),10% (inactive)
11,NNC(=S)Nc1ccccc1,-3% (inactive)
12,CCOC(=O)c1ccc(N=Cc2cc(Cl)cc(Cl)c2O)cc1,72% (active)
13,CC(C(=O)N1C(=O)N(C(=O)C(C)C(O)c2ccccc2)C(c2ccccc2)C1c1ccccc1)C(O)c1ccccc1 (stereo not given),-10% (inactive)
14,CC(C)(C)CC(C)(C)N[P+](NC(C)(C)CC(C)(C)C)(NC(C)(C)CC(C)(C)C)NC(C)(C)CC(C)(C)C,97% (active)
15,C/C(=N\NC(=S)N1CCCC1)c1cnccn1,56% (inactive)
16,N=C(N)c1ccc(OCCCCOc2ccc(N)cc2Cl)cc1,-2% (inactive)
17,CCCCCC(CN(C)C)C(O)/C=C\c1ccccc1 (stereo not given),-1% (inactive)
18,CC1(CO)CCCC2(C)C3=C(CCCC3)CCC12 (stereo not given),-56% (inactive)
19,O=C(CCCl)Nc1cc2ccccc2oc1=O,-2% (inactive)
20,O=[N+]([O-])c1ccccc1N=Nc1c(O)[nH]c2cccc(C(F)(F)F)c12,52% (inactive)

row,Compound,growth inhibition
1,CCCCCCCCC1OC1CCCCCCCC(=O)OCC1CO1 (stereo not given),1% (inactive)
2,CCN(CC)CCNc1ccc(C)c2sc3c(OC)cccc3c(=O)c12,-1% (inactive)
3,OC(CCN1CCOCC1)c1ccc(Sc2ccccc2)cc1 (stereo not given),46% (inactive)
4,[Cl-].[La+3].[O-]/N=C(\c1ccccc1)c1ccccn1.[O-]/N=C(\c1ccccc1)c1ccccn1.[O-]/N=C(\c1ccccc1)c1ccccn1,25% (inactive)
5,COc1ccc(NC(=O)CSC(N)=O)cc1,-1% (inactive)
6,Fc1cccc(CSc2ncnc3c2ncn3C2CCCS2)c1 (stereo not given),1% (inactive)
7,CC/C(=C(\CC)c1ccc(OCCN2CCOCC2)cc1)c1ccc(OCCN2CCOCC2)cc1,36% (inactive)
8,O=[N+]([O-])c1c(Cl)ccc2nsnc12,-27% (inactive)
9,COc1ccccc1NC(=O)/C(=C\N1C(=O)/C(=C/c2cc(OC)c(OC)c(OC)c2)SC1=S)C(C)=O,-12% (inactive)
10,O=CNC(CCCC(=O)O)Cc1cc2ccccc2c2ccccc12 (stereo not given),13% (inactive)
11,C=C1CC2(CCCC3(CC(=C)C(=O)O3)C2(C)C)OC1=O (stereo not given),14% (inactive)
12,CCOC(=O)Nc1cc(NC(C)/C(=N/O)c2ccccc2)c([N+](=O)[O-])c(N)n1 (stereo not given),-5% (inactive)
13,O=C(N=Nc1cccc(Cl)c1)NNc1cccc(Cl)c1,-11% (inactive)
14,Oc1ccc2c(ccc3ccccc32)c1,-4% (inactive)
15,CCc1cccc(C(C)(C)C)c1NC(=S)/N=C/C(C(=O)c1ccccc1)=C(\O)c1ccccc1,-11% (inactive)
16,NC(=S)N/N=C/c1cn(CCCl)c2ccccc12,-49% (inactive)
17,COC1=Nc2ccccc2S(=O)(=O)C=C1,3% (inactive)
18,O=C1C2C3C=CC(C3)C2C(=NS(=O)(=O)c2ccccc2)C2C3C=CC(C3)C12 (stereo not given),-2% (inactive)
19,NC(=Nc1ccccc1)c1ccc2c(c1)c1c(n2Cc2ccccc2)CCCC1,-7% (inactive)
20,NN=C(CC(O)(C(F)(F)Cl)C(F)(F)Cl)CC(O)(C(F)(F)Cl)C(F)(F)Cl,32% (inactive)

# — PubChem BioAssay (NCI)
